Assay results as given in PubChem BioAssay AID1903 (Southern Research Specialized Biocontainment Screening …, 2009).
Hit rate of the full screen: of about 310,000 compounds, about 1,200 (0.39%) were called active. No rule for the calls is given here. Not all results are given here. Potency and affinity values are given separately.

Target: Large T antigen (Simian virus 40) (UniProt P03070)
Assay: SV40 large T antigen inhibitors, biochemical (AID 1903)
Details: SV40 large T antigen ATPase/helicase inhibition assay; at 20 µM; active compounds read high

Large T antigen (Simian virus 40), sequence (P03070 whole entry, looked up): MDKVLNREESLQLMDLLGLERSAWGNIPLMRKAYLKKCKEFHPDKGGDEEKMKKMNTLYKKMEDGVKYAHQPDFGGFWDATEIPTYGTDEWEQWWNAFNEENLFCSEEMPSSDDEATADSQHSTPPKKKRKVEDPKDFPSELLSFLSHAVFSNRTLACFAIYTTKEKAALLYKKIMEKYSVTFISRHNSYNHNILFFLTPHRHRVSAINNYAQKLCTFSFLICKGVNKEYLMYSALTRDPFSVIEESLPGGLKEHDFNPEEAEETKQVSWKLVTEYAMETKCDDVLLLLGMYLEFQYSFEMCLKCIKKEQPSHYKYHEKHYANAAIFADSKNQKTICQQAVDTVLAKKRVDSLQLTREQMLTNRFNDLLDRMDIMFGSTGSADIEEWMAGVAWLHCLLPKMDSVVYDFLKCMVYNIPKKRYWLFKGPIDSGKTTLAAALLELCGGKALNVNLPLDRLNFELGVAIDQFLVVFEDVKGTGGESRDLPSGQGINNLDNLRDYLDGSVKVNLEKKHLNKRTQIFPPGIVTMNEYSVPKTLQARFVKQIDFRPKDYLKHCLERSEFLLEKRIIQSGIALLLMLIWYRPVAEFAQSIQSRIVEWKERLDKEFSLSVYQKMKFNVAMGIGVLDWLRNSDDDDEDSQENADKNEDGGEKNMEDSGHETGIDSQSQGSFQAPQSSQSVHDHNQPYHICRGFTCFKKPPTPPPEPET

inhibition, inactive:
Cc1ccc(Cl)cc1NC(=O)C(NS(=O)(=O)c1cccs1)c1ccccc1 (stereo not drawn) 3.94%
CC(C)C(NS(=O)(=O)c1ccc2c(c1)OCCCO2)C(=O)O (stereo not drawn) -3.36%
Nc1ccc2nc(-c3ccc(Cl)cc3)[nH]c2c1 28%
Nc1ccc2nc(-c3ccc(-c4nc5ccc(N)cc5[nH]4)cc3)[nH]c2c1 12.1%
Cc1ccc(-n2nc(C(=O)O)nc2-c2ccccc2)cc1 38%
Cc1cc(=O)nc2c3ccccc3n(CC(=O)NCCC3=CCCCC3)n12 2.66%
COc1ccc(S(=O)(=O)N2CCOC2CNC(=O)C(=O)NCCc2ccccc2)cc1C (stereo not drawn) 6.95%
O=[N+]([O-])c1ccc(N2CCOCC2)cc1NCc1ccccc1 5.38%
C=Cc1ccc(N=Cc2c(O)ccc3ccccc23)cc1 -18.3%
COc1cccc(/C=N/N2CCOCC2)c1O 3.29%
CN1CCN(CC(=O)N/N=C\c2c[nH]c3ccccc23)CC1 5.96%
O=C(O)c1ccc(N=Cc2c(O)ccc3ccccc23)cc1 6.09%
CN1CCN(/N=C/c2c3ccccc3c(Cl)c3ccccc23)CC1 1.67%
Cc1ccc(O)c(N=Cc2cc(Cc3ccccc3)cc([N+](=O)[O-])c2O)c1 15.2%
COc1cccc(C=Nc2ccc3c(c2)OCCO3)c1O 21.9%
Cc1c(C(=O)N2CCOCC2)c(S(=O)(=O)Nc2ccc(OC(F)(F)F)cc2)c(C)n1C 4.66%
CC(=O)c1c(C)[nH]c(C(=O)OC2CCCCC2=O)c1C (stereo not drawn) 6.27%
Cc1ccsc1C=Nc1c(C)n(C)n(-c2ccccc2)c1=O 4.72%
COCCNC(=O)C(c1ccco1)N(C(=O)Cn1nnc2ccccc21)c1ccccc1C (stereo not drawn) 2.93%
Cc1ccc(CN2CC(C(=O)N(C)CC(=O)Nc3cccc(F)c3)CC2=O)cc1 (stereo not drawn) 25.6%
CC(CC(=O)N(C)c1c(N)n(Cc2ccccc2)c(=O)[nH]c1=O)c1ccccc1 (stereo not drawn) 12.7%
COc1ccccc1CNc1nc(S(=O)(=O)c2ccccc2)c(Cl)s1 21.1%
O=C(NC1CCCCC1)C(c1ccco1)N(CCc1ccccc1)C(=O)C(F)(F)F (stereo not drawn) 9.43%
COC(=O)c1cccc(NC(=O)c2cnn(C)c2)c1 3.5%
Cc1cc(Br)cc(C=Nc2ccc(N3CCOCC3)cc2)c1O 19.2%
Oc1c(Cl)cc(Cl)cc1C=Nc1ccc(N2CCOCC2)cc1 15.7%
C(=N\Nc1nc(Nc2ccccc2)nc(N2CCOCC2)n1)/c1c[nH]c2ccccc12 5.43%
Oc1c(Br)cc(Cl)cc1C=Nc1ccc(N2CCOCC2)cc1 17.2%
Oc1cc(Br)ccc1C=Nc1ccc(N2CCCCC2)cc1 10.6%
CN(C)c1nc(N/N=C/c2c[nH]c3ccccc23)nc(N2CCOCC2)n1 27.1%
O=C1[C@H]2[C@@H](c3ccc(Cl)cc3)N3C(=O)N(c4cccc(Cl)c4)C(=O)[C@@]3(Cc3ccccc3)[C@H]2C(=O)N1C1CCCCC1 6.67%
Cc1ccc(S(=O)(=O)N2CCN(S(=O)(=O)c3ccc4c(c3)OCCO4)CC2)cc1 2.43%
O=C(C1CCN(C2CC(=O)N(c3ccc(F)cc3)C2=O)CC1)N1CCOCC1 (stereo not drawn) 6.36%
COc1ccccc1N1CCN(C(CNS(C)(=O)=O)c2cccnc2)CC1 (stereo not drawn) 10%
CCOC(=O)c1[nH]c(C)c(C(=O)N2CCN(c3ccc(F)cc3)CC2)c1C 27.5%
C/C(CC(=O)Nc1ccc2c(c1)OCCO2)=N\NC(=O)COc1cccc(C)c1 6.15%
O=C(COC(=O)[C@@H]1CCCN1S(=O)(=O)c1ccc(Cl)cc1)NC1CCS(=O)(=O)C1 (stereo partly drawn) 1.86%
CCOc1ccc(/C=N/NS(=O)(=O)c2ccc(C)cc2)cc1OC 12.6%
Cc1ccc(C2C3=C(CCCC3=O)Nc3[nH]c(=S)[nH]c(=O)c32)cc1 (stereo not drawn) 23.7%
COC(=O)C1=C(C)Nc2[nH]c(=S)[nH]c(=O)c2C1c1ccc(O)cc1 (stereo not drawn) 26.6%
COC1Cc2ccccc2N(C(N)=O)c2ccccc21 (stereo not drawn) 11.8%
NS(=O)(=O)c1ccc(CCNC(=O)CSc2nc3ccccc3c3nc(CCN4CCCCC4)nn23)cc1 1.71%
COc1ccc(C2=CC3=C(Br)C(=O)C(C)(OC(=O)c4ccco4)C(=O)C3=CO2)cc1 (stereo not drawn) 50.8%
COc1ccc(C2=CC3=C(Br)C(=O)C(C)(OC(=O)c4cccs4)C(=O)C3=CO2)cc1 (stereo not drawn) 52.5%
COc1ccc2oc(C)c(C(=O)NN)c2c1 28.3%
O=C(NC1CCS(=O)(=O)C1)Oc1ccc(Cl)cc1 (stereo not drawn) 9.05%
O=C(NC1CCS(=O)(=O)C1)Oc1ccccc1 (stereo not drawn) 6.71%
O=[N+]([O-])c1ccccc1-c1cc(-c2ccccc2O)n[nH]1 5.15%
O=[N+]([O-])c1ccccc1-c1cc(-c2cc(Cl)ccc2O)n[nH]1 19%
O=C(OCC(=O)N1CCN(c2ccccc2)CC1)c1cccs1 3.9%
O=C(CSc1ccc(-c2nc3ccccc3[nH]2)cn1)Nc1ccc2c(c1)OCCO2 3.79%
CCN(c1ccc(NC(=O)COC(=O)c2ccc(C)s2)cc1)C(C)C 29.8%
CCOC(=O)c1c(C)[nH]sc1=S 15%
CCOC(=O)c1c(N)sc(N)c1C(=O)OCC 36.6%
O=C(NC(=S)Nc1ccccc1[N+](=O)[O-])c1cncc(Br)c1 7.4%
CCOc1ccc(Br)cc1S(=O)(=O)Nc1ccc(C(=O)Nc2ccccc2OC)cc1 11.7%
O=[N+]([O-])c1ccc2c(c1Nc1ccccc1Cl)=NC1(CCCCC1)N=2 14.5%
CCN(CC)C(=O)C(=O)c1cccn1-c1ccc(C#N)cc1 12.2%
O=C(Nc1ccccc1)c1ccc(NCC2CCCO2)c([N+](=O)[O-])c1 (stereo not drawn) 16.3%
CC(NC(=O)Nc1ccccc1O)(C(F)(F)F)C(F)(F)F 10.1%
COc1ccc(NC(=O)NC(C)(C(F)(F)F)C(F)(F)F)cc1 1.34%
O=C(Nc1ccccc1N1CCN(C(=O)c2ccc(Cl)cc2)CC1)c1cccnc1 -3.62%
Cc1noc(C)c1CS(=O)(=O)c1ccc([N+](=O)[O-])cc1 4.7%
CC/C(=N\Nc1nncc2ccccc12)c1ccc(F)cc1 0.15%
O=C(c1ccncc1)c1ccc(N2CCN(C3CC(=O)N(Cc4cccs4)C3=O)CC2)cc1 (stereo not drawn) 4.51%
O=C1CC(N2CCN(c3ccc(F)cc3)CC2)C(=O)N1Cc1cccs1 (stereo not drawn) 7.54%
COc1cc2c(cc1NC(=O)CSc1ccc(Cl)cc1)oc1ccccc12 20.1%
Cc1ccc(C(=O)CSc2nnc(-c3cccnc3)n2N)cc1 13.6%
O=C(COC(=O)CCC(NC(=O)OCc1ccccc1)C(=O)OCC(=O)Nc1ccccc1)Nc1ccccc1 (stereo not drawn) 9.57%
O=C(O)/C=C/C(=O)Nc1ccc(-n2nccc2C(F)(F)F)cc1 22.7%
O=C1/C(=C\c2ccc(Br)cc2)SC(=S)N1NS(=O)(=O)c1ccccc1 5.34%
O=C(NN1C(=O)/C(=C/c2ccc(O)cc2)SC1=S)c1ccccc1O 38%
CC(/C=C1\SC(=S)N(NS(=O)(=O)c2ccccc2)C1=O)=C\c1ccccc1 28.2%
O=C(NN1C(=O)/C(=C/c2cccc(O)c2)SC1=S)c1ccccc1O 0.53%
CCCC1NC(=S)N(C2CCCCC2)C1=O (stereo not drawn) 1.78%
Cc1ccc(-c2cc3c(n2-c2ccc(C(=O)O)cc2)CCCC3=O)cc1 11%
Cc1ccc(-n2c(C)cc3c2CCCC3=O)cc1 17.7%
CCC(C)(C)n1nnnc1C(c1ccccc1F)N1CCC(C(N)=O)CC1 (stereo not drawn) 8.52%
O=C(COc1ccc(Cl)cc1)NCc1nnc(SCC(=O)NC2CCCC2)o1 14.1%
COc1ccc2cc(C(=O)N3CCN(c4ccccc4OC)CC3)[nH]c2c1 2.37%
Cc1ccc2[nH]c3ccccc3c(=O)c2c1 4.82%
O=c1c2ccccc2[nH]c2ccccc12 7.79%
Cc1ccc(C)c(OC(=O)c2cccnc2Cl)c1C 25.3%
CCOCCn1c(SCc2ccccc2)nc2c1c(=O)[nH]c(=O)n2C 16.9%
CCOC(=O)C1C(c2ccccc2)C(C(=O)OCC)S(=O)(=O)C(CCN(CC)CC)S1(=O)=O (stereo not drawn) 4.87%
COC(=O)Cc1nnc(SCC(=O)Nc2ccccc2)c2ccccc12 11.3%
COc1ccc(NC(=O)Cn2c3ccccc3c3nc4n(c(=O)c32)CCS4)cc1OC 10.1%
O=C(c1cc(-c2ccc(Cl)cc2)on1)N1CCOCC1 7.19%
O=C(Nc1ccccc1)Nc1snnc1C(=O)Nc1cccc(O)c1 10.9%
O=C(c1nnsc1S(=O)(=O)c1ccc(Cl)cc1)N1CCOCC1 4.81%
Cc1nnsc1C(=O)Nc1ccc(Cl)cc1 3.36%
Clc1cccc(NCc2nnc(SCc3ccc(Cl)cc3Cl)o2)c1 0.46%
COc1ccc(/C=N/NC(=O)c2ccccc2OC)cc1COc1ccccc1[N+](=O)[O-] 1.66%
